Records with an inconclusive call do not appear. Active and inactive are the calls of the source. Rule for the calls, unless noted: active = hit-call score of the fitted dose curve at least 0.9, where 1 is the maximum; inactive = score below 0.9.
Experiments:
[1] = ACEA_ER_80hr: ACEA Biosciences xCELLigence Real-Time Cell Analysis on Estrogen Receptor Agonism for Proliferation (AID 2282667; active = hit-call score of the fitted dose curve at least 0.9, where 1 is the maximum); conditions: T47D proliferation, impedance (xCELLigence), 80 h
In short: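 Real-time electrical impedance tracked growth of the human breast line T47D, with the 80 h post-dosing value used. Dosing spanned eight 1:4 steps down from a 100 uM final top concentration, run in duplicate.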

[2] = ATG_CRE_CIS: Attagene CIS-FACTORIAL HepG2 Assay for human cAMP Responsive Element (CRE) binding protein 3 (AID 2282926); conditions: HepG2 CRE cis-reporter, Attagene multiplexed mRNA; actives raise or lower the signal
In short: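 Assay format: transient reporter transfection of HepG2, 24 h treatment, total RNA isolation with DNase I step. Reporter abundance read by fluorescence after PCR and capillary separation; DMSO-normalised gain or loss fitting.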

[3] = molecular target: CCAAT/enhancer-binding protein beta (Homo sapiens) (UniProt P17676); assay: ATG_C_EBP_CIS: Attagene CIS-FACTORIAL HepG2 Assay for human CCAAT/Enhancer Binding Protein (C/EBP) beta (AID 2282927); conditions: HepG2 Attagene cis-factorial transcription factor reporter; actives raise or lower the signal
In short: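 Changes in reporter mRNA, rather than exogenous chimeric receptor activity, reflect native C/EBP signalling in transfected HepG2 cells dosed for 24 h; transcripts are detected by RT-PCR and capillary electrophoresis.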

[4] = ATG_CMV_CIS: Attagene CIS-FACTORIAL HepG2 Assay for human CMV (Internal Marker) (AID 2282928); conditions: HepG2 CMV promoter reporter, transcription factor profiling; actives raise or lower the signal;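 note: endpoint acts as a background internal control marker rather than a target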
In short: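 Reporter transcripts from transfected HepG2 cells are isolated after 24 h of chemical dosing, reverse-transcribed and amplified. Fragments labeled with 6-FAM are cut with HpaI and quantified by capillary electrophoresis; DMSO defines baseline.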

[5] = ATG_DR4_LXR_CIS: Attagene CIS-FACTORIAL HepG2 Assay for human Liver X Receptor (LXR), DR4 submotif (AID 2282929); conditions: HepG2 Attagene DR4 cis-reporter, mRNA transcription; actives raise or lower the signal
In short: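 Measures endogenous transcription factor activity via a DR4-driven reporter transcript in human HepG2 cells. Compounds incubated 24 h; mRNA quantified by RT-PCR and capillary electrophoresis, analysed as gain or loss of signal versus DMSO.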

[6] = molecular target: Aryl hydrocarbon receptor (Homo sapiens) (UniProt P35869); assay: ATG_Ahr_CIS: Attagene CIS-FACTORIAL HepG2 Assay for human Aryl Hydrocarbon Receptor (Ahr) (AID 2282930); conditions: HepG2 AhR cis-factorial reporter transcription; actives raise or lower the signal
In short: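 HepG2, transient MRTU (cis) transfection, 24 h exposure. RNA → cDNA → PCR → 6-FAM primer extension → HpaI 2 h 37 C → CE. Fit: bidirectional, DMSO baseline.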

[7] = ATG_AP_2_CIS: Attagene CIS-FACTORIAL HepG2 Assay for human Activator Protein 2 (AP-2) (AID 2282932); conditions: HepG2 AP-2 cis-reporter, Attagene transcription factor profiling; actives raise or lower the signal
In short: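 Transiently transfected HepG2 cells are exposed to chemical for 24 h. Reporter transcripts are then measured as fluorescence following RT-PCR and capillary separation, and gain- or loss-of-signal is fitted relative to DMSO.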

[8] = ATG_BRE_CIS: Attagene CIS-FACTORIAL HepG2 Assay for human Bone Morphogenetic Protein (BMP) Response Element (BRE) (AID 2282933); conditions: HepG2 BMP response element reporter, Attagene transcription factor profiling; actives raise or lower the signal
In short: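 HepG2 cells transiently transfected with multiplexed cis-element reporter units were dosed with chemical for 24 h. Reporter mRNA was measured by RT-PCR with fluorescent labelling, HpaI digestion and capillary electrophoresis; bidirectional fitting relative to DMSO.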

[9] = molecular target: Retinoic acid receptor alpha (Homo sapiens) (UniProt P10276); assay: ATG_DR5_RAR_CIS: Attagene CIS-FACTORIAL HepG2 Assay for human Retinoic Acid Receptor Alpha (RARE), DR5 submotif (AID 2282934); conditions: HepG2 Attagene cis-factorial RARE DR5 reporter, mRNA; actives raise or lower the signal
In short: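 HepG2, transient cis-reporter transfection, 24 h exposure. mRNA readout: RT-PCR, FAM label, HpaI cut, capillary electrophoresis. DMSO baseline, gain/loss fitting.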

[10] = molecular target: Transcription factor E2F1 (Homo sapiens) (UniProt Q01094); assay: ATG_E2F_CIS: Attagene CIS-FACTORIAL HepG2 Assay for human E2F Transcription Factor 1 (AID 2282935); conditions: HepG2 Attagene cis-reporter, E2F reporter RNA transcripts; actives raise or lower the signal
In short: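 Fluorescent RT-PCR products, digested with HpaI for 2 h at 37 C, are separated by capillary electrophoresis. Source RNA comes from transfected HepG2 cultures treated for 24 h.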

[11] = ATG_M_61_CIS: Attagene CIS-FACTORIAL HepG2 Assay for M61 Transcription Factor (Internal Marker) (AID 2282937); conditions: HepG2 Attagene CIS-FACTORIAL M61 internal marker reporter; actives raise or lower the signal
In short: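 Fluorescence from labelled cDNA fragments, separated by capillary electrophoresis, quantifies reporter induction. HepG2 cells bearing transiently transfected cis-promoter MRTUs were incubated with test chemical for 24 h; DMSO defined baseline for gain/loss fitting.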

[12] = ATG_EGR_CIS: Attagene CIS-FACTORIAL HepG2 Assay for human Early Growth Response 1 (EGR1) (AID 2282938); conditions: HepG2 Attagene CIS-FACTORIAL EGR reporter mRNA; actives raise or lower the signal
In short: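 Cell-based multiplex transcription assay: HepG2 carrying transfected cis-element reporter units, 24 h chemical treatment. Fluorescence from capillary electrophoresis of RT-PCR products gives mRNA levels; fitting is bidirectional relative to DMSO.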

[13] = ATG_M_19_CIS: Attagene CIS-FACTORIAL HepG2 Assay for M19 Transcription Factor (Internal Marker) (AID 2282939); conditions: HepG2 Attagene CIS-FACTORIAL M19 internal marker reporter; actives raise or lower the signal
In short: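 HepG2 cells transiently transfected with cis-regulated multiple reporter transcription units were dosed for 24 h; reporter mRNA was quantified by RT-PCR, 6-FAM primer-extension labelling, HpaI digestion and capillary electrophoresis, with bidirectional fitting against DMSO baseline.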

[14] = ATG_ERE_CIS: Attagene CIS-FACTORIAL HepG2 Assay for Estrogen Response Element (ERE) (AID 2282940); conditions: HepG2 ERE cis-reporter, Attagene RNA transcript; actives raise or lower the signal
In short: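 HepG2 cells transiently transfected with cis-promoter-driven multiplexed reporter transcription units report endogenous TF activity. After 24 h compound exposure, reporter mRNA is quantified by RT-PCR with capillary electrophoresis fluorescence; bidirectional fitting versus DMSO baseline.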

[15] = ATG_Ets_CIS: Attagene CIS-FACTORIAL HepG2 Assay for human Erythroblast Transformation Specific (ETS) (AID 2282941); conditions: HepG2 ETS cis-reporter transcription, actives raise or lower the signal
In short: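 Bidirectional fit versus DMSO of reporter mRNA signal, detected by RT-PCR and capillary electrophoresis in HepG2 cells transiently transfected with cis-element reporters and dosed 24 h.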

[16] = molecular target: Hepatocyte nuclear factor 3-beta (Homo sapiens) (UniProt Q9Y261); assay: ATG_FoxA2_CIS: Attagene CIS-FACTORIAL HepG2 Assay for human Forkhead box A2 (FOXA2) (AID 2282942); conditions: HepG2 cis-reporter transcription factor activity, 24 h; actives raise or lower the signal
In short: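 In transiently transfected human HepG2 cells, promoter-driven reporter mRNA levels after 24 h chemical exposure are determined via RT-PCR with capillary electrophoresis. DMSO serves as baseline for bidirectional fitting.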

[17] = ATG_GATA_CIS: Attagene CIS-FACTORIAL HepG2 Assay for human GATA Binding Protein (AID 2282944); conditions: HepG2 GATA cis-element reporter, Attagene multiplex mRNA; actives raise or lower the signal
In short: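 HepG2 cells transiently transfected with multiplexed cis-element reporter units reflecting endogenous transcription factor activity; reporter mRNA measured after 24 h dosing by RT-PCR, 6-FAM labeling, HpaI digestion and capillary electrophoresis. Bidirectional fitting versus DMSO baseline.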

[18] = ATG_AP_1_CIS: Attagene CIS-FACTORIAL HepG2 Assay for human Activator Protein 1 (AP-1) (AID 2282931); conditions: HepG2 Attagene cis-factorial AP-1 reporter mRNA; actives raise or lower the signal
In short: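 Bidirectional concentration-response fitting against DMSO controls. Underlying signal: reporter mRNA from cis-promoter constructs in transiently transfected HepG2, measured after 24 h by RT-PCR and capillary electrophoresis.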

[19] = ATG_E_Box_CIS: Attagene CIS-FACTORIAL HepG2 Assay for human Enhancer Box (E-box) (AID 2282936); conditions: HepG2 E-box cis-reporter transcription, actives raise or lower the signal
In short: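 Fluorescent reporter fragments separated by capillary electrophoresis gave the signal; mRNA came from HepG2 cells transfected with cis-element reporters and treated 24 h. Curves fitted bidirectionally relative to DMSO controls.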

[20] = ATG_FoxO_CIS: Attagene CIS-FACTORIAL HepG2 Assay for human Forkhead box O (FoxO) (AID 2282943); conditions: HepG2 Attagene cis-reporter, FoxO element, mRNA; actives raise or lower the signal
In short: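 Human hepatoma HepG2 cells carry transiently introduced reporter transcription units controlled by cis promoter elements. Chemical treatment lasted 24 h, and mRNA signal was compared with DMSO.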

Measured: outcome

Chain of Transcription factor E2F1 (Homo sapiens) (Q01094 whole entry, looked up): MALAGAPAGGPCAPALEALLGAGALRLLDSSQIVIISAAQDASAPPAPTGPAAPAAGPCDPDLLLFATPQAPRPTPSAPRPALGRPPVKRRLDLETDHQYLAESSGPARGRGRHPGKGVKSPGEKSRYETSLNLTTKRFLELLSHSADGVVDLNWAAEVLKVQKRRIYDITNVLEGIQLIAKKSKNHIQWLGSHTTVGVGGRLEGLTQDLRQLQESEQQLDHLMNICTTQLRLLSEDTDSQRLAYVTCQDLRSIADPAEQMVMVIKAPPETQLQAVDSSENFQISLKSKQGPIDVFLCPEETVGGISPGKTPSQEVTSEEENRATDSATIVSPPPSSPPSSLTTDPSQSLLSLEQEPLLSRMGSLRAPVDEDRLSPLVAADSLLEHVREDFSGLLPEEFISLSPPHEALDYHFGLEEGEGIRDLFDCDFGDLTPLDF
Chain of Hepatocyte nuclear factor 3-beta (Homo sapiens) (Q9Y261 whole entry, looked up): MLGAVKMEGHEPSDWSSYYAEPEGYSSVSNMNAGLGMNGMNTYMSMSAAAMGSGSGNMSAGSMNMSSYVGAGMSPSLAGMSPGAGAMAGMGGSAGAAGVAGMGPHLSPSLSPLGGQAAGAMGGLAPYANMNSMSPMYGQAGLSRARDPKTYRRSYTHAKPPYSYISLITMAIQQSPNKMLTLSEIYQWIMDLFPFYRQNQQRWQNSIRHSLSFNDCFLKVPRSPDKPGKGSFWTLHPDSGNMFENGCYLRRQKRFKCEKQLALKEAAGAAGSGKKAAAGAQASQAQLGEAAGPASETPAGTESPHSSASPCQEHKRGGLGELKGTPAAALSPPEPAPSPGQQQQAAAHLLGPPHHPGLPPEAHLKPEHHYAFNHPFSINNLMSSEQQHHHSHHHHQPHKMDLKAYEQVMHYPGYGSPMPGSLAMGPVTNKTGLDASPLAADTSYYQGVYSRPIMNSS
Chain of CCAAT/enhancer-binding protein beta (Homo sapiens) (P17676 whole entry, looked up): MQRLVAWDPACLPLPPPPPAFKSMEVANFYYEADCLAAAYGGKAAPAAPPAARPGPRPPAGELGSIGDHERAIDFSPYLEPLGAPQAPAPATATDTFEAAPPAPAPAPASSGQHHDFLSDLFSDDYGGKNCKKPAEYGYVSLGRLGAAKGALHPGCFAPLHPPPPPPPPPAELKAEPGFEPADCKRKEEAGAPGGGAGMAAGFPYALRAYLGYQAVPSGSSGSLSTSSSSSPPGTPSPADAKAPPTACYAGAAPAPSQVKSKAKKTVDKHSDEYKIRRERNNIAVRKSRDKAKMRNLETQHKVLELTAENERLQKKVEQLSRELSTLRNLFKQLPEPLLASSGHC
Chain of Aryl hydrocarbon receptor (Homo sapiens) (P35869 whole entry, looked up): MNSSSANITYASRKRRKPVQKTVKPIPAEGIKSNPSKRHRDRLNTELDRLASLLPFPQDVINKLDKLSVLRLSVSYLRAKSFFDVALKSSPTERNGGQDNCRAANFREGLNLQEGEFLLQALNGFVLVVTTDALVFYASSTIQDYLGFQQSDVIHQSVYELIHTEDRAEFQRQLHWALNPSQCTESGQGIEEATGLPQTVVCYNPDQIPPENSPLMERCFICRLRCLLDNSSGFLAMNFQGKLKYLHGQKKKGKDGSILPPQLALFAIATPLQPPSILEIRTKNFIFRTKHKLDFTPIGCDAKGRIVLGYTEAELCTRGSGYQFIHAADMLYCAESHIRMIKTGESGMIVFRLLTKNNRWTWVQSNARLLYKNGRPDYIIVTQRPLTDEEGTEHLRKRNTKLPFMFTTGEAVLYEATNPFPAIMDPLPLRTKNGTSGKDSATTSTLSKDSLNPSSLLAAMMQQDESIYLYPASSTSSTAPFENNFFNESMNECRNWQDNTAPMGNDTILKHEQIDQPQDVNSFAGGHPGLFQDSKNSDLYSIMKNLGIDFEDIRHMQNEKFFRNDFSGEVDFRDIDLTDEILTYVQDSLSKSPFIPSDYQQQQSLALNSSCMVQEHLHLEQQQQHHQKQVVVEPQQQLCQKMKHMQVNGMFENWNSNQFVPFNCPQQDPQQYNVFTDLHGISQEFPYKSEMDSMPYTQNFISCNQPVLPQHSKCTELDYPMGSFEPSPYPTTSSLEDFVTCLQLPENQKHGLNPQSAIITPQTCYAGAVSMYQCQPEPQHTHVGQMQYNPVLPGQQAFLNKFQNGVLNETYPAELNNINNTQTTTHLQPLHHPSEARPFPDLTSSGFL
Chain of Retinoic acid receptor alpha (Homo sapiens) (P10276 whole entry, looked up): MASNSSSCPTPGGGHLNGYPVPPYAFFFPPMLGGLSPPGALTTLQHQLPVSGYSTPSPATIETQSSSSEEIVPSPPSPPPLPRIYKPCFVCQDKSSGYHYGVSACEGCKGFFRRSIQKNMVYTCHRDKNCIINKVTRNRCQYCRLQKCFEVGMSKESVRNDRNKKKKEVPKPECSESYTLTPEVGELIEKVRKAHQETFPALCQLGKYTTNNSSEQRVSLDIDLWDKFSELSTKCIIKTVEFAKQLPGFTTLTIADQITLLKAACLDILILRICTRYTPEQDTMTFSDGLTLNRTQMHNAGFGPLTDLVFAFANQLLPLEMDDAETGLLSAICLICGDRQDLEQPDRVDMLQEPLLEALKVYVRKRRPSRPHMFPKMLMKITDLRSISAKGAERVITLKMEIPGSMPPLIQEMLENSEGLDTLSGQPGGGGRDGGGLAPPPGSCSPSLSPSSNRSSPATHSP

CC(C)[N+](C)(CCOC(=O)C1c2ccccc2Oc2ccccc21)C(C)C
not listed: [18] | [19] | [20]
inactive: all other assays above

CCC(=O)C1CC(C(C)C)CC=C1C (stereo unspecified)
not listed: [8] | [9]
inactive: all other assays above

CC1=CCC2CC1C2(C)C (stereo unspecified)
not listed: [6] | [19]
inactive: all other assays above

CC(C)CCCCCOC(=O)CS
not listed: [8] | [18]
inactive: all other assays above
